The list is not random: actives were taken first. Their share in the collection is about 12%.
BAZ2B block – inhibitors of human BAZ2B bromodomain; AID 504333; AlphaScreen BAZ2B-H3K14Ac peptide displacement; Potency, µM (top dose mostly 114 µM), without a hit: at the top dose activity change, negative = inhibition, actives largely listed as inhibitors; hit rate 4.4% among 360,000; note: % is set by controls: 0 for no effect and ±100 for the full control effect; nearly all actives have a fitted effect of over 60% in size
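BAZ2B (50 nM) with biotin-H3(5-23)K14Ac peptide (50 nM) in PBS pH 7.4, 0.01% Tween-20, preformed 30 min, then compound 30 min at room temperature; top concentration 110uM. AlphaScreen streptavidin donor/nickel chelate acceptor beads (10 ug/mL final), 20 min dark, signal read.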
HP1b binding inh – blocks HP1-beta chromodomain binding to methylated histone tails; AlphaScreen HP1-beta / biotin-H3K9me3 peptide binding; Potency, µM (highest dose often 114 µM), for inactives: at the highest dose activity change, negative = inhibition, usual class: inhibitors; AID 540317; P83916; hit rate 0.56% among 390,000; note: nearly all actives have a fitted effect of over 70% in size
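AlphaScreen: HP1-beta (50 nM) preformed 30 min with biotin-H3(1-18)K9me3 peptide (50 nM) in PBS pH 7.4, 0.01% Tween-20. Compound added for 30 min at RT, then streptavidin donor/nickel chelate acceptor beads (10 ug/mL) for 30 min.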
JMJD2A Tudor inh – blocks the human JMJD2A Tudor domain. AlphaScreen JMJD2A-Tudor / H3K4me3 peptide binding. AID 504339. hit rate 4.4% among 390,000. O75164. Potency, µM (highest dose often 114 µM), without a hit: at the top dose activity change, negative = inhibition, actives largely listed as inhibitors; note: % is set by controls: 0 for no effect and ±100 for the full control effect; nearly all actives have a fitted effect of over 50% in size
G9a block – blocks human histone lysine methyltransferase G9a; G9a H3K9 monomethylation, AlphaScreen, 2 h; Q96KQ7; AID 504332; Potency, µM (top dose mostly 102 µM), inactives show top-dose activity, negative = inhibition, actives largely listed as inhibitors; hit rate 8.8% among 350,000; note: % is set by controls: 0 for no effect and ±100 for the full control effect; nearly all actives have a fitted effect of over 75% in size
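Using a bead-based AlphaScreen, monomethylated H3K9 product from 2 h room-temperature reactions (G9a 20 nM, peptide 500 nM, SAM 20 uM) was detected with 0.5 ug/mL rabbit anti-H3K9me1 antibody.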
L3MBTL1 block – inhibitors of human L3MBTL1; Potency, µM (highest dose often 57.1 µM), without a hit: top-dose activity, negative = inhibition, actives largely listed as inhibitors; Q9Y468; AlphaScreen L3MBTL1–H3K9me1 peptide binding; hit rate 0.66% among 230,000; AID 485360; note: % is set by controls: 0 for no effect and ±100 for the full control effect; nearly all actives have a fitted effect of over 60% in size
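AlphaScreen assay: L3MBTL1 (50 nM final) was preincubated 30 min at room temperature with biotinylated H3(1-15)K9me1 peptide (75 nM final), then 30 min with library compounds; streptavidin donor and nickel chelate acceptor beads (10 ug/mL final) added, 30 min dark.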
Sfp PPTase inh – inhibitors of Bacillus subtilis Sfp phosphopantetheinyl transferase | Q9F4F7 | Biochemical Sfp PPTase activity, qHTS | Potency, µM, inactives show largest response in the series, negative = inhibition, actives largely listed as inhibitors | hit rate 3.5% among 310,000 | AID 1490;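 note: the enzyme is Sfp with the accession as filed and its product quenches rhodamine fluorescence; 0% = enzyme reaction without inhibitor and -100% = no enzyme wells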
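Fluorescence-quenching assay with 15 nM Sfp, 5 uM rhodamine-CoA and 12.5 uM BHQ-2-labelled ybbR peptide in pH 7.6 Hepes/MgCl2 buffer. Enzyme was pre-incubated with compound for 15 min at room temperature. Rate was taken from the 30-min fluorescence change (525/598 nm).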
An asterisk follows results filed as active; ? = inconclusive; / = no result given; [ ] = another dose, or the depositor's remark. Calls come from the whole dose curve; as a rule, active = well fitted curve in the direction sought with a large enough effect; inconclusive = small, poorly fitted or top-dose-only effect, or another doubt; inactive = no such curve, though single readings can be large; an effect the other way counts as inactive or inconclusive. Potency is the fitted concentration of half-maximal effect.

SMILES	BAZ2B block	HP1b binding inh	JMJD2A Tudor inh	G9a block	L3MBTL1 block	Sfp PPTase inh
COc1cc(OC)c(NS(=O)(=O)c2c(C(=O)N3CCCCCC3)c(C)n(C)c2C)cc1Cl	?	5%	-18%	10%[59 µM]	/	/
COc1cc(NC(=O)C2CCN(S(=O)(=O)c3ccc4c(c3)oc(=O)n4C)CC2)cc(OC)c1	-14%	14%	-9%	5%[59 µM]	/	/
CC(Sc1nnc(-c2cc3ccccc3o2)n1-c1ccccc1)C(=O)O (stereo not drawn)	6%	30%	-18%	8.9µM*	3%	4%
CCOc1ccccc1NC(=O)Cn1c(=O)n(-c2ccc(C)c(C)c2)c(=O)c2oc3ccccc3c21	-17%	22%	-15%	3%[59 µM]	/	/
NC(=O)C1CCN(c2nc(-c3ccccc3F)cs2)CC1	?	12%	-30%	1%[12.7 µM]	-10%	/
CCOCN(C(=O)CSc1nc2ccccc2[nH]1)c1c(C)cccc1CC	1%	29%	-11%	-40%[59 µM]	/	/
CCCN(C(=O)c1cc2c(=O)oc3ccccc3c2s1)c1ccccc1C	15%	54%	16%	22%[59 µM]	/	/
COc1ccc(S(=O)(=O)CCC(=O)N2CCN(c3ccc(C(C)=O)cc3)CC2)cc1	-39%	46%	-12%	32µM*	/	14%
Cc1[nH]c2ccc(F)cc2c(=O)c1SC(F)(F)C(F)C(F)(F)F (stereo not drawn)	10%	28%	-9%	32µM*	/	-13%
CCCCCCC(=O)Nc1c2c(nc3ccccc13)N(C)CC2	?	37%	-3%	7%[59 µM]	/	10%
Cc1[nH]n(-c2ncc(-c3ccccc3)s2)c(=O)c1C(c1ccc(Br)cc1)C(C#N)C#N (stereo not drawn)	35µM*	40µM*	50µM*	?	-21%	56µM*
Cc1ccccc1Nc1nc(-c2sc(NC(=O)c3ccc([N+](=O)[O-])cc3)nc2C)cs1	45µM*	/	/	25µM*	-18%	-10%
CC(Sc1nccn1C)C(=O)Nc1ccccc1C#N (stereo not drawn)	-16%	30%	-1%	-2%[59 µM]	/	/
Cc1cccc(C(=O)NCCNC(=O)c2cccc(C)c2)c1	-5%	64%	-8%	13%[59 µM]	-3%	-24%
O=C(NC(=S)Nc1cccc2ncccc12)c1ccccc1	-24%	4%	-22%	?	7%	20µM*
COc1ccccc1NC(=O)CSC1=Nc2ccccc2C2=NC(CCC(=O)NCc3cccs3)C(=O)N12 (stereo not drawn)	-6%	24%	-3%	9%[59 µM]	/	/
COc1cccc(CN2CCC(C(=O)N3CCN(Cc4ccc5c(c4)OCO5)CC3)CC2)c1	-10%	?	0.89µM*	42%	/	12%
Cc1oc(C)c2c(=O)cc(-c3ccc4c(c3)OCO4)cc(OC(=O)c3cccc(Cl)c3)c12	-15%	17%	-34%	?	/	/
COc1ccc(Cn2nnnc2C(c2cc3ccc(OC)cc3[nH]c2=O)N2CCC(C)CC2)cc1 (stereo not drawn)	-31%	7%	-15%	?	/	40µM*
CCOc1ccc(S(=O)(=O)N2Cc3ccccc3CC2C(=O)O)cc1 (stereo not drawn)	?	26%	3%[11.4 µM]	50µM*	/	24%
Cn1nnnc1SCC1=C(C(=O)O)N2C(=O)C(NC(=O)C(O)c3ccccc3)C2SC1 (stereo not drawn)	/	/	/	-34%[2.33 µM]	/	-66%
CCN(Cc1ccccc1)c1ncnc2c1nnn2C	-2%	4%	0%	-32%[59 µM]	/	/
CCN(CCCNC(=O)c1[nH]c(C)c(C(C)=O)c1C)c1cccc(C)c1	50µM*	?	79µM*	?	-8%	5%
COc1ccc(/C=C2\SC(=S)N(CCC(=O)N3CCOCC3)C2=O)cc1	14%	4%	-13%	43%[12.7 µM]	/	11%
COc1ccc(NC(=O)CCCN2C(=O)CN(C)C2=O)c(OC)c1	50µM*	-12%	50µM*	-6%[12.7 µM]	-5%	/
SMILES	BAZ2B block	HP1b binding inh	JMJD2A Tudor inh	G9a block	L3MBTL1 block	Sfp PPTase inh
Cc1cccn2c(=O)c(/C=C(\C#N)C(N)=O)c(N3CCN(c4cccc(Cl)c4)CC3)nc12	-34%	-11%	?	22µM*	/	-11%
O=C1N/C(=C/c2ccc(N3CCOCC3)o2)C(=O)N1c1cccc(Cl)c1	-23%	1%	-35%	?	2%[11.4 µM]	8.9µM*
CCOC(=O)c1ccc(NC(=S)NNC(=O)COC)cc1	44%	13%	-5%	?	31%	-8%
CCn1nc(NC(=O)Cc2ccc(OC)cc2)c2cc3cc(C)ccc3nc21	-4%	23%	-9%	45µM*	7%	-10%
COc1ccc(/C=C/C(=O)Nc2nc(C)cc(C)n2)cc1OC	9%	?	50µM*	/	-10%	9%
Cc1cc(Cl)c(OCCN2C(=O)NC(C)(C)C2=O)c(Br)c1	1%	30%	9%	-1%	/	23%
CCN(CC)CCNC(C(=O)Nc1cccc(C(C)=O)c1)c1ccccc1 (stereo not drawn)	56µM*	?	1.1µM*	?	/	?
CN(C)c1ccc(C(=O)NCc2ccc3c(c2)CCN3C(=O)c2ccccc2)cc1	10%	10%	?	40%[59 µM]	/	/
COc1cccc(CNC(=O)C2CCCCN2S(=O)(=O)c2ccc(F)cc2)c1 (stereo not drawn)	6%	8%	7%	3%[59 µM]	/	/
CC(C)C(NS(=O)(=O)c1ccc2c(c1)oc(=O)n2C)C(=O)NCCc1ccccc1 (stereo not drawn)	-10%	40%	-10%	-31%[59 µM]	/	/
C(/Oc1ccccc1)=C1\Nn2c(nnc2-c2cc(-c3ccccc3)n[nH]2)S1	/	24%[57 µM]	-11%[57.1 µM]	/	/	/
Cc1ccc(O)c(-c2cc(-c3ccccc3F)[nH]n2)c1	8%	48%	5%	71%[12.7 µM]	/	14%
CC1=NN(c2ccccc2)C(=O)/C1=C/C=C/c1ccccc1	7.9µM*	32µM*	8.9µM*	5µM*	?	-3%
COc1ccc2nc(-c3ccc(N)cc3)[nH]c2c1	-5%	-20%	?	-44%[59 µM]	-20%	-12%
